Bioassay records from PubChem BioAssay.
Six1-Eya2 inh – blocks human Six1 binding to Eya2 | activity change, % (test concentration not listed) | AlphaScreen GST-Six1/His-Eya2 binding, biochemical; hits give low values | actives 0.56% (n = 360,000) | AID 651725; in the data active = activity change below about -65%; inconclusive = mostly about -30% to -63%
Target sequence (O00167 whole entry, looked up): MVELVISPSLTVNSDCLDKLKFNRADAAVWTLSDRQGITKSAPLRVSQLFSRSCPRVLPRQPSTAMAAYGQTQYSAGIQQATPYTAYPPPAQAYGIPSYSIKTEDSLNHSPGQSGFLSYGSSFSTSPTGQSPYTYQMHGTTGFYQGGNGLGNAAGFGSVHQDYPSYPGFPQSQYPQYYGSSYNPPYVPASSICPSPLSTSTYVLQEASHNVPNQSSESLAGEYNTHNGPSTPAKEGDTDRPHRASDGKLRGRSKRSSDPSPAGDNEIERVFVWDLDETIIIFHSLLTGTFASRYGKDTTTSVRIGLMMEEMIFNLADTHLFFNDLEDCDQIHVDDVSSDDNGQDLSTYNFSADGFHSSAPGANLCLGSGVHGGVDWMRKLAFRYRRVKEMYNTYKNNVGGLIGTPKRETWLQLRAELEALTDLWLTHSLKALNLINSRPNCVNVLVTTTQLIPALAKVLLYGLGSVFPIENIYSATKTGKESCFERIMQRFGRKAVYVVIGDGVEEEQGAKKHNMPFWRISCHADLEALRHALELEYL
Target sequence (Q15475 whole entry, looked up): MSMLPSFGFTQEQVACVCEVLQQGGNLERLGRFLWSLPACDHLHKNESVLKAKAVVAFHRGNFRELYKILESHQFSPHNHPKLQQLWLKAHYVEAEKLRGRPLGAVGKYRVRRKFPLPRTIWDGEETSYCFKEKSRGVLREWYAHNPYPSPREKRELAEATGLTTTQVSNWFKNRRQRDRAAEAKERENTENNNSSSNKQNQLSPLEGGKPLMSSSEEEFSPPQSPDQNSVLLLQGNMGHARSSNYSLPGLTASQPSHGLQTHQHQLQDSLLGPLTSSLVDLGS
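Six1/Eya2 binding was read as AlphaScreen signal after compounds were pinned into GST-Six1 plus His-tagged Eya2 (5X stock 250/500 nM) in pH 8.0 Tris/NaCl/TCEP buffer, beads added, then incubated 1 h, 37 C, dark.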
IL1B secr inh – inhibitors of inflammasome signaling (IL-1 beta secretion); actives 4.7% (n = 360,000); THP-1 LPS/ATP IL-1B secretion, AlphaLISA, 16 h; hits give low values; activity change, % at 57.5 µM; in the data active = activity change below about -50%; inconclusive = mostly about -30% to -49%
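THP-1 cells pretreated 1 hr with compounds (up to 57.5 uM final), then stimulated with LPS (250 ng/mL final) plus ATP (1.25 mM final); secreted IL-1B measured by AlphaLISA after 16 hr, decreased signal indicating inhibition.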
TDP1 inh – TDP1 (human) enzyme inhibition; Q9NUW8; recombinant TDP1, AlphaScreen DNA substrate cleavage; Potency, µM (series often up to 130 µM), for inactives: at the highest dose activity change, negative = inhibition, actives largely listed as inhibitors; actives 0.28% (n = 350,000); note: potency is the fitted concentration of half-maximal effect; nearly all actives have a fitted effect of over 40% in size
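Recombinant human Tdp1 (E. coli-expressed, 1 nM final) preincubated with compounds 15 min at room temperature, then 5'-biotin/3'-phosphotyrosine-FITC DNA substrate (15 nM final) added for 5 min. AlphaScreen beads (10 ug/ml final) added 10 min; cleavage lowers signal.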
TDP1 cell noCPT – qHTS for Inhibitors of human tyrosyl-DNA phosphodiesterase 1 (TDP1): qHTS in cells in absence of CPT. Potency, µM (titrated, usually from 46.2 µM), inactives show at the top dose activity change, negative = growth inhibition, usual class: inhibitors. actives 15% (n = 420,000). DT40 Tdp1-/- hTDP1 cells, no CPT, ATP luminescence, 48 h; note: potency is the fitted concentration of half-maximal effect; nearly all actives have a fitted effect of over 55% in size
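No-CPT arm: Tdp1-/-;hTDP1 DT40 cells (400/well) plus compounds, incubated ≥48 hr at 37 °C. Readout CellTiter-Glo luminescence.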
TDP1 cell CPT – DT40-hTDP1 cell growth loss with CPT | chicken DT40 Tdp1-/-;hTDP1 cells + 20 nM CPT, ATP luminescence, 48 h | actives 12% (n = 420,000) | Potency, µM (highest dose often 46.2 µM), without a hit: at the highest dose activity change, negative = growth inhibition, usual class: inhibitors; note: potency is the fitted concentration of half-maximal effect; nearly all actives have a fitted effect of over 55% in size
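Cell growth measured by CellTiter-Glo luminescence after a minimum 48 h, 37 C compound exposure with 20 nM CPT in Tdp1-knockout DT40 cells stably expressing hTDP1, seeded 400/well; qHTS titration format.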
CtBP-E1A inh – blocks the CtBP interaction with E1A; AlphaScreen GST-E1A/His-CtBP binding, 1536-well; hits give low values; activity change, % (no concentration beside the values); actives 0.49% (n = 340,000); AID 651724; in the data active = activity change below about -65%; inconclusive = mostly about -30% to -63%
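Protein mix (5X: 125 nM each GST-E1A, His-CtBP) was incubated with pinned compound 2 h at 37 deg C in dark, in 50 mM Tris pH 8.0 buffer with 300 mM NaCl. Glutathione donor and nickel acceptor beads followed; AlphaScreen signal read after 1 h.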
The depositor's hits bear a star; [ ] = remark or other dose. Sampled rows, rich in hits. Any-hit rate of the full collection: about 18%. Unless noted, calls come from the whole dose curve; as a rule, active = well fitted curve in the direction sought with a large enough effect; inconclusive = small, poorly fitted or top-dose-only effect, or another doubt; inactive = no such curve, though single readings can be large; an effect the other way counts as inactive or inconclusive. % is set by controls: 0 for no effect and ±100 for the full control effect.

Results for CC1CCCC(NC(=O)CN2C(=O)NC(C)(c3ccccc3)C2=O)C1C (stereo not given) ?
Six1-Eya2 inh: 3.8; IL1B secr inh: -2.3; TDP1 inh: -4.3%; TDP1 cell noCPT: -11.5%; TDP1 cell CPT: -6.0%; CtBP-E1A inh: -14.4

Results for O=C(Nc1ccccc1)c1cc(C2CCCCN2S(=O)(=O)c2cccs2)on1 (stereo not given) ?
Six1-Eya2 inh: 6.7; IL1B secr inh: -14.4; TDP1 cell noCPT: inconclusive; TDP1 cell CPT: -27.1%; CtBP-E1A inh: 0.4

Results for CN1CCc2c(sc3c2c(=O)n(-c2ccccc2)c2nnc(SCc4ccc(Cl)cc4)n32)C1 ?
Six1-Eya2 inh: -7.4; IL1B secr inh: -81.0*; TDP1 inh: 1.0%; TDP1 cell noCPT: inconclusive; TDP1 cell CPT: 13µM*; CtBP-E1A inh: -0.8

What do the screens show for `Cc1cccc(C(=O)NNC(=O)C23CC4CC(CC(C4)C2)C3)c1O`?
Six1-Eya2 inh: 4.6; IL1B secr inh: 41.9; TDP1 inh: 1.5%; TDP1 cell noCPT: inconclusive; TDP1 cell CPT: inconclusive; CtBP-E1A inh: -4.5

What do the screens show for `CC(C)c1ccc(CSc2ccc(S(=O)(=O)N3CCOCC3)cn2)cc1`?
Six1-Eya2 inh: 17.6; IL1B secr inh: 3.7; TDP1 inh: 0.7%; TDP1 cell noCPT: inconclusive; TDP1 cell CPT: -26.0%; CtBP-E1A inh: -15.1

Results for CC(=O)Nc1cccc(S(=O)(=O)N2CCCN(S(=O)(=O)c3ccc4c(c3)OCCO4)CC2)c1 ?
TDP1 inh: 1.0%

How did O=C(/C=C/c1ccco1)Nc1cccc(C(=O)Nc2ccccc2C(=O)O)c1 do in these assays?
Six1-Eya2 inh: inconclusive; IL1B secr inh: 74.0; TDP1 inh: 39.8µM*; TDP1 cell noCPT: 16.4%; TDP1 cell CPT: -1.9%; CtBP-E1A inh: inconclusive

What do the screens show for `Cc1ccc(NC(=O)COc2ccc(/C=N/NC(=O)CSCc3ccccc3)cc2)cc1`?
Six1-Eya2 inh: -0.5; IL1B secr inh: 33.3; TDP1 inh: 56.2µM*; TDP1 cell noCPT: inconclusive; TDP1 cell CPT: inconclusive; CtBP-E1A inh: -0.1

How did CC(=O)c1c(C(C)=O)c(C)n(-c2ccc(O)cc2)c1C do in these assays?
Six1-Eya2 inh: -4.8; IL1B secr inh: 12.8; TDP1 inh: -1.0%; TDP1 cell noCPT: -12.0%; TDP1 cell CPT: -15.1%; CtBP-E1A inh: 0.8

What do the screens show for `O=C(CSc1nnc(-c2ccccc2)o1)c1ccc2c(c1)OCCO2`?
Six1-Eya2 inh: 14.5; IL1B secr inh: 20.0; TDP1 inh: 4.0%; TDP1 cell noCPT: inconclusive; TDP1 cell CPT: 16.4µM*; CtBP-E1A inh: -0.4

Results for Cc1ccc(NC(=O)/C=C/c2ccc([N+](=O)[O-])s2)c(C)c1 ?
Six1-Eya2 inh: -15.6; IL1B secr inh: -95.6*; TDP1 inh: 0.6%; TDP1 cell noCPT: 3.66µM*; TDP1 cell CPT: 2.59µM*; CtBP-E1A inh: -9.6

Results for Cc1ccc(-c2nc3cccnc3s2)cc1NS(=O)(=O)c1ccc2c(c1)OCCO2 ?
Six1-Eya2 inh: -7.6; IL1B secr inh: 17.6; TDP1 inh: 7.6%; TDP1 cell noCPT: inconclusive; TDP1 cell CPT: inconclusive; CtBP-E1A inh: -2.4

Results for CCCOc1ccc(-c2nnc(-c3ccncc3)o2)cc1 ?
Six1-Eya2 inh: -13.6; IL1B secr inh: 26.3; TDP1 inh: 1.0%; TDP1 cell noCPT: -17.0%; TDP1 cell CPT: -15.6%; CtBP-E1A inh: -15.9

Results for CSc1ccc(S(=O)(=O)Nc2c(C)n(C)n(-c3ccccc3)c2=O)cc1 ?
Six1-Eya2 inh: 1.0; IL1B secr inh: inconclusive; TDP1 cell noCPT: 9.6%; TDP1 cell CPT: -0.2%; CtBP-E1A inh: 7.8

What do the screens show for `CSc1ccc(-c2sc(Nc3cccc4ccccc34)n[n+]2-c2ccccc2)cc1`?
Six1-Eya2 inh: -21.1; IL1B secr inh: -17.1; TDP1 cell noCPT: inconclusive; TDP1 cell CPT: inconclusive; CtBP-E1A inh: -25.4

What do the screens show for `Cc1cccnc1NC(=O)c1ccc(Cl)c(S(=O)(=O)N2CCCC2)c1`?
Six1-Eya2 inh: -3.2; IL1B secr inh: 11.5; TDP1 inh: 0.5%; TDP1 cell noCPT: 20.8%; TDP1 cell CPT: 10.9%; CtBP-E1A inh: -4.0

Results for COc1ccc(NC(=O)c2nn(C34CC5CC(CC(C5)C3)C4)cc2[N+](=O)[O-])cc1 ?
Six1-Eya2 inh: 0.8; IL1B secr inh: 0.9; TDP1 inh: 3.4%; TDP1 cell noCPT: -16.5%; TDP1 cell CPT: 18.4%; CtBP-E1A inh: -0.4

Results for O=C(CCNS(=O)(=O)c1ccc(Cl)cc1)N1CCN(Cc2ccccc2)CC1 ?
Six1-Eya2 inh: -10.2; IL1B secr inh: -2.0; TDP1 inh: -5.3%; TDP1 cell noCPT: -17.1%; TDP1 cell CPT: -23.6%; CtBP-E1A inh: 12.5

Results for Cc1n[nH]c(=S)n(/N=C/c2cccc([N+](=O)[O-])c2)c1=O ?
Six1-Eya2 inh: inconclusive; IL1B secr inh: 13.1; TDP1 inh: 2.4%; TDP1 cell noCPT: -9.7%; TDP1 cell CPT: 15.4%; CtBP-E1A inh: -66.2*

What do the screens show for `CCc1ccc(OCC(=O)NNC(=O)c2cnccn2)c(Br)c1`?
Six1-Eya2 inh: -8.0; IL1B secr inh: 0.0; TDP1 inh: 3.8%; TDP1 cell noCPT: 8.2µM*; TDP1 cell CPT: 5.8µM*; CtBP-E1A inh: -16.2

Results for CCOc1ccccc1N1CCN(C(=O)c2cc(-c3cc(OC)ccc3OC)nc3ccccc23)CC1 ?
Six1-Eya2 inh: inconclusive; IL1B secr inh: inconclusive; TDP1 inh: 7.0%; TDP1 cell noCPT: 13µM*; TDP1 cell CPT: 23.1µM*; CtBP-E1A inh: -25.3

Results for O=C1NN=C(c2ccc(Cl)cc2)CC1c1cccc(Cl)c1 (stereo not given) ?
Six1-Eya2 inh: 12.6; IL1B secr inh: -13.6; TDP1 inh: 2.0%; TDP1 cell noCPT: 16.4µM*; TDP1 cell CPT: 29.1µM*; CtBP-E1A inh: 0.0

What do the screens show for `CCCc1ccc2oc(C(=O)NCc3nnc(C)o3)c(C)c2c1`?
Six1-Eya2 inh: 9.6; IL1B secr inh: inconclusive; TDP1 inh: 4.8%; TDP1 cell noCPT: -1.4%; TDP1 cell CPT: 1.7%; CtBP-E1A inh: 10.1

How did Cc1ccc(OCCNC(=O)c2cc(-n3cnnc3)ccc2Cl)cc1C do in these assays?
Six1-Eya2 inh: 0.9; IL1B secr inh: 29.2; TDP1 inh: 5.8%; TDP1 cell noCPT: 3.5%; TDP1 cell CPT: -0.4%; CtBP-E1A inh: 9.8

How did Cc1cc(C)cc(C(=O)NCC(=O)N2CCN(c3cccc(Cl)c3)CC2)c1 do in these assays?
Six1-Eya2 inh: -12.8; IL1B secr inh: -69.6*; TDP1 cell noCPT: inconclusive; TDP1 cell CPT: inconclusive; CtBP-E1A inh: 2.1

How did CCOc1ccc(NCc2nnc(SCc3ccc(Cl)cc3)n2-c2ccccc2)cc1 do in these assays?
Six1-Eya2 inh: inconclusive; IL1B secr inh: inconclusive; TDP1 inh: 13.5%; TDP1 cell noCPT: 29.1µM*; TDP1 cell CPT: inconclusive; CtBP-E1A inh: inconclusive

What do the screens show for `O=C(NCc1ccccc1Cl)C1CCN(S(=O)(=O)c2ccc(F)cc2)CC1`?
Six1-Eya2 inh: 0.0; IL1B secr inh: inconclusive; TDP1 inh: 2.5%; TDP1 cell noCPT: -17.8%; TDP1 cell CPT: -17.5%; CtBP-E1A inh: 3.3
